Our source for the residual activity values is ChEMBL document CHEMBL2218924, “A broad activity screen in support of a chemogenomic map for kinase signalling research and drug discovery” (Biochem J, 2013).

Usually residual activity stands for the signal under treatment as a percentage of the control signal.

The structures appear in SMILES notation.

Test [1] addresses BDNF/NT-3 growth factors receptor (Homo sapiens) (UniProt Q16620). The note with it: at 10 µM.
In test [2] the target is T1, Tyrosine-protein kinase TXK (Homo sapiens) (UniProt P42681).
T1 sequence (whole entry): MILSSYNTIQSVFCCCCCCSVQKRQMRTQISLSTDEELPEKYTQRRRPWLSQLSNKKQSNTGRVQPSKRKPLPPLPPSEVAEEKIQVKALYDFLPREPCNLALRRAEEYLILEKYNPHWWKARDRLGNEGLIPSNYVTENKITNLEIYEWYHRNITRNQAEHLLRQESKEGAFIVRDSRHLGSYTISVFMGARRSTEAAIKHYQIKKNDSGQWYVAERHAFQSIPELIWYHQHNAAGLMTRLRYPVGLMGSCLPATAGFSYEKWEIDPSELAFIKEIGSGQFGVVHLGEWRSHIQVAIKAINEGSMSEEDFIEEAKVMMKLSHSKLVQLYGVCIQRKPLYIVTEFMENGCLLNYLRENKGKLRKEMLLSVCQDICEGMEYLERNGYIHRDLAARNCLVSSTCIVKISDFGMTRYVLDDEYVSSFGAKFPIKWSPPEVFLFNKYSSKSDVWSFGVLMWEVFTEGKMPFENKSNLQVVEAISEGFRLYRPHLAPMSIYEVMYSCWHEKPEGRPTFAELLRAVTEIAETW
The note with it: at 1 µM.

Test [3] has as its target T1, Tyrosine-protein kinase TXK (Homo sapiens). The note with it: at 10 µM.
The target of test [4] is T2, Serine/threonine-protein kinase ULK2 (Homo sapiens) (UniProt Q8IYT8).
T2 sequence (whole entry): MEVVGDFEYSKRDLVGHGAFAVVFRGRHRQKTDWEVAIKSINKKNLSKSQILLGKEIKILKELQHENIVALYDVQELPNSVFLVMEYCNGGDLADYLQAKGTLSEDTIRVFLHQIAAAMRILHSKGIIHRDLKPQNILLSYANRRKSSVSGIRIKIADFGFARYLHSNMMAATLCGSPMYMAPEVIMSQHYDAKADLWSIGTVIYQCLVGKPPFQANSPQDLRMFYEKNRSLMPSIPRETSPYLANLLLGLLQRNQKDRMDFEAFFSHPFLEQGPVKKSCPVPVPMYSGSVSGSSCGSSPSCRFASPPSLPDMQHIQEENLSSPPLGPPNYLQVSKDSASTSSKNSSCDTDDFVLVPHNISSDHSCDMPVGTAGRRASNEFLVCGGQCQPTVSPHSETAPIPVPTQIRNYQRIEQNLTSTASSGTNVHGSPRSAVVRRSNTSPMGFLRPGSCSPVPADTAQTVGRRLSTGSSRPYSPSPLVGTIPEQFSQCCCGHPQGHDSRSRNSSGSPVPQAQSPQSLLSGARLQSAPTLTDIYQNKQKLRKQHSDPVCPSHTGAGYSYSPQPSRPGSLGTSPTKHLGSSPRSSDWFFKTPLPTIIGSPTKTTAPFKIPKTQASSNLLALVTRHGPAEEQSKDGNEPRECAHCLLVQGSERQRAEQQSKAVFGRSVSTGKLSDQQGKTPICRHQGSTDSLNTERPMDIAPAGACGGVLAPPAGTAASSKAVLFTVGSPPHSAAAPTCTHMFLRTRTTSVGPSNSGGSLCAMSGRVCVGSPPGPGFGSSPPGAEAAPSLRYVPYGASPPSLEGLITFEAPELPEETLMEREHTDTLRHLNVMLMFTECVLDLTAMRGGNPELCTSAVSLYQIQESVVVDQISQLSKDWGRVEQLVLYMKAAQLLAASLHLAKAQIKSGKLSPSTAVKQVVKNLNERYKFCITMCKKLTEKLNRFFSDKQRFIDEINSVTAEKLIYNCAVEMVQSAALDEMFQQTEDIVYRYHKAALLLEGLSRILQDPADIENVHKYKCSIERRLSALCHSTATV
The following applies: at 1 µM.

Test [5] deals with T2, Serine/threonine-protein kinase ULK2 (Homo sapiens). The following applies: at 10 µM.
Test [6] addresses T3, Serine/threonine-protein kinase ULK3 (Homo sapiens) (UniProt Q6PHR2).
T3 sequence (whole entry): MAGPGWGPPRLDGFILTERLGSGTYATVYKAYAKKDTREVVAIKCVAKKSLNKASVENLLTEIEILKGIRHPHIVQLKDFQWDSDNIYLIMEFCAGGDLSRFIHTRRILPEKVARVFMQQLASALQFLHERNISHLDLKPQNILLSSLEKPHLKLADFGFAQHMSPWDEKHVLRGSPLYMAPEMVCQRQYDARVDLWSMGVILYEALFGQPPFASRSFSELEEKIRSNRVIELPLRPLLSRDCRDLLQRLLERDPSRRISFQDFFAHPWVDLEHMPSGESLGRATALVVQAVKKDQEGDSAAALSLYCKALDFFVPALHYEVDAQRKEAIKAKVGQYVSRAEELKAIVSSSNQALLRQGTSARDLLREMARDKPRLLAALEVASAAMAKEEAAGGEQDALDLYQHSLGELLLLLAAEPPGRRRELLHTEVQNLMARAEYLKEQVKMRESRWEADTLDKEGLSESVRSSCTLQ
The following applies: at 1 µM.

The target of test [7] is T3, Serine/threonine-protein kinase ULK3 (Homo sapiens). The note with it: at 10 µM.
For test [8], the target named is Serine/threonine-protein kinase VRK2 (Homo sapiens) (UniProt Q86Y07). The note with it: at 1 µM.
Test [9] shares this target. The following applies: at 10 µM.
The target of test [10] is Serine/threonine-protein kinase WNK2 (Homo sapiens) (UniProt Q9Y3S1). The note with it: at 1 µM.
Test [11] has the same target. The following applies: at 10 µM.
In test [12] the target is Serine/threonine-protein kinase WNK3 (Homo sapiens) (UniProt Q9BYP7). The note with it: at 1 µM.
The target is the same in test [13]. The following applies: at 10 µM.
In test [14] the target is Tyrosine-protein kinase Yes (Homo sapiens) (UniProt P07947). The note with it: at 1 µM.
Test [15] has the same target. The note with it: at 10 µM.
The target in test [16] is T4, Tyrosine-protein kinase ZAP-70 (Homo sapiens) (UniProt P43403).
T4 sequence (whole entry): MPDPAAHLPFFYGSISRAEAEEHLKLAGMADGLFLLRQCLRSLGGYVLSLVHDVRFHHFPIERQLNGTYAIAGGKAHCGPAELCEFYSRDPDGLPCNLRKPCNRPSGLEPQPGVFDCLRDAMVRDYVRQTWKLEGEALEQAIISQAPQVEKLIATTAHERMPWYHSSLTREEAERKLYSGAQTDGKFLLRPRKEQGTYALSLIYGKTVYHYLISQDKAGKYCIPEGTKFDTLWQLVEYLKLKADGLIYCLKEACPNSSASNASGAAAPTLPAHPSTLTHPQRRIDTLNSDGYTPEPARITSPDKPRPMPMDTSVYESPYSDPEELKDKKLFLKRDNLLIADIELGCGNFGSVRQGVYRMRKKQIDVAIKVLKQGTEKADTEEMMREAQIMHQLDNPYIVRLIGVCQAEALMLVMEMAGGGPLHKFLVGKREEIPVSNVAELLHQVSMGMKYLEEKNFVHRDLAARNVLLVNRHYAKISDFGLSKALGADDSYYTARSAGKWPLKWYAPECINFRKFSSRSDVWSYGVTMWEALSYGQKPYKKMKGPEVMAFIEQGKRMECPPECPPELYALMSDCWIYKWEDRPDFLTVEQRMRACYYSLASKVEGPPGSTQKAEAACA
The note with it: at 1 µM.

Test [17] deals with Death-associated protein kinase 3 (Homo sapiens) (UniProt O43293). The note with it: at 1 µM.
The target is the same in test [18]. The note with it: at 10 µM.
In test [19] the target is RAF proto-oncogene serine/threonine-protein kinase (Homo sapiens) (UniProt P04049). The following applies: at 1 µM.
The target is the same in test [20]. The note with it: at 10 µM.

Chain of BDNF/NT-3 growth factors receptor (Homo sapiens) (Q16620 32-822 limits assumed): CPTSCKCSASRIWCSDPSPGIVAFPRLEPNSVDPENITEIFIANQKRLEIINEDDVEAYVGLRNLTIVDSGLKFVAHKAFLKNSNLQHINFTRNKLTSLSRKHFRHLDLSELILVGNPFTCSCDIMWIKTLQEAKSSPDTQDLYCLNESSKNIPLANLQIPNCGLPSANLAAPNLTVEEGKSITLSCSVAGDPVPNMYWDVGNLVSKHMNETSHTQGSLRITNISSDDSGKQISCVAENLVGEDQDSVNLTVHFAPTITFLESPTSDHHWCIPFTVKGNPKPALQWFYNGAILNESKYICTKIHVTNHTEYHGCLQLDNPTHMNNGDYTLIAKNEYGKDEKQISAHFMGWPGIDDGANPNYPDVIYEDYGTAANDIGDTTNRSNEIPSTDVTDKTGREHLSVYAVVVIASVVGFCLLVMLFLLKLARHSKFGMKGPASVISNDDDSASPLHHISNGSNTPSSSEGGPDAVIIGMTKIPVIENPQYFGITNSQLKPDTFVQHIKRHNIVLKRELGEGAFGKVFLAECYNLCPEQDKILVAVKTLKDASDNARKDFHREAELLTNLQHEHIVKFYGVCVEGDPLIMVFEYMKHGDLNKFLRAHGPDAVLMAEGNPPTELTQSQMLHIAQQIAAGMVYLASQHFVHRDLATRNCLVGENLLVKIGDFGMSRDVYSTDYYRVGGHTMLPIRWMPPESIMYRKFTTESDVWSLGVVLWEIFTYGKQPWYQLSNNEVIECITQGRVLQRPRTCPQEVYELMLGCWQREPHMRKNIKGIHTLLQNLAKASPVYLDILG
Chain of RAF proto-oncogene serine/threonine-protein kinase (Homo sapiens) (P04049 whole entry): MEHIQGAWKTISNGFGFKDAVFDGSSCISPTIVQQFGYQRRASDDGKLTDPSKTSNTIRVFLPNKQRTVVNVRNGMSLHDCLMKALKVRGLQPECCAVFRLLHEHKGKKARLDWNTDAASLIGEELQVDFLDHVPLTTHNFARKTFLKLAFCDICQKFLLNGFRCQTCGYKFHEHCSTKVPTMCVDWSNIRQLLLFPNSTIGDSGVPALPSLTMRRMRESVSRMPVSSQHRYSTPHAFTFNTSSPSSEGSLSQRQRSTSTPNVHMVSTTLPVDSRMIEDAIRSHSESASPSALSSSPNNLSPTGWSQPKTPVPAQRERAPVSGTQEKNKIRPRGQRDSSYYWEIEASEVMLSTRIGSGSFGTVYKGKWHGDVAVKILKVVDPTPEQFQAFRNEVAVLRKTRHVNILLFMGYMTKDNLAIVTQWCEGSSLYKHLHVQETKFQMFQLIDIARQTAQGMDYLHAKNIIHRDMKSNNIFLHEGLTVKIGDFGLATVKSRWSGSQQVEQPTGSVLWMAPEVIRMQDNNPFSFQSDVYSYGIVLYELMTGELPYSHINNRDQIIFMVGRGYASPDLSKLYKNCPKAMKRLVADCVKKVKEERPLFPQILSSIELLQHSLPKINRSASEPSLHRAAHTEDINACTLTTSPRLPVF
Chain of Serine/threonine-protein kinase WNK2 (Homo sapiens) (Q9Y3S1 whole entry): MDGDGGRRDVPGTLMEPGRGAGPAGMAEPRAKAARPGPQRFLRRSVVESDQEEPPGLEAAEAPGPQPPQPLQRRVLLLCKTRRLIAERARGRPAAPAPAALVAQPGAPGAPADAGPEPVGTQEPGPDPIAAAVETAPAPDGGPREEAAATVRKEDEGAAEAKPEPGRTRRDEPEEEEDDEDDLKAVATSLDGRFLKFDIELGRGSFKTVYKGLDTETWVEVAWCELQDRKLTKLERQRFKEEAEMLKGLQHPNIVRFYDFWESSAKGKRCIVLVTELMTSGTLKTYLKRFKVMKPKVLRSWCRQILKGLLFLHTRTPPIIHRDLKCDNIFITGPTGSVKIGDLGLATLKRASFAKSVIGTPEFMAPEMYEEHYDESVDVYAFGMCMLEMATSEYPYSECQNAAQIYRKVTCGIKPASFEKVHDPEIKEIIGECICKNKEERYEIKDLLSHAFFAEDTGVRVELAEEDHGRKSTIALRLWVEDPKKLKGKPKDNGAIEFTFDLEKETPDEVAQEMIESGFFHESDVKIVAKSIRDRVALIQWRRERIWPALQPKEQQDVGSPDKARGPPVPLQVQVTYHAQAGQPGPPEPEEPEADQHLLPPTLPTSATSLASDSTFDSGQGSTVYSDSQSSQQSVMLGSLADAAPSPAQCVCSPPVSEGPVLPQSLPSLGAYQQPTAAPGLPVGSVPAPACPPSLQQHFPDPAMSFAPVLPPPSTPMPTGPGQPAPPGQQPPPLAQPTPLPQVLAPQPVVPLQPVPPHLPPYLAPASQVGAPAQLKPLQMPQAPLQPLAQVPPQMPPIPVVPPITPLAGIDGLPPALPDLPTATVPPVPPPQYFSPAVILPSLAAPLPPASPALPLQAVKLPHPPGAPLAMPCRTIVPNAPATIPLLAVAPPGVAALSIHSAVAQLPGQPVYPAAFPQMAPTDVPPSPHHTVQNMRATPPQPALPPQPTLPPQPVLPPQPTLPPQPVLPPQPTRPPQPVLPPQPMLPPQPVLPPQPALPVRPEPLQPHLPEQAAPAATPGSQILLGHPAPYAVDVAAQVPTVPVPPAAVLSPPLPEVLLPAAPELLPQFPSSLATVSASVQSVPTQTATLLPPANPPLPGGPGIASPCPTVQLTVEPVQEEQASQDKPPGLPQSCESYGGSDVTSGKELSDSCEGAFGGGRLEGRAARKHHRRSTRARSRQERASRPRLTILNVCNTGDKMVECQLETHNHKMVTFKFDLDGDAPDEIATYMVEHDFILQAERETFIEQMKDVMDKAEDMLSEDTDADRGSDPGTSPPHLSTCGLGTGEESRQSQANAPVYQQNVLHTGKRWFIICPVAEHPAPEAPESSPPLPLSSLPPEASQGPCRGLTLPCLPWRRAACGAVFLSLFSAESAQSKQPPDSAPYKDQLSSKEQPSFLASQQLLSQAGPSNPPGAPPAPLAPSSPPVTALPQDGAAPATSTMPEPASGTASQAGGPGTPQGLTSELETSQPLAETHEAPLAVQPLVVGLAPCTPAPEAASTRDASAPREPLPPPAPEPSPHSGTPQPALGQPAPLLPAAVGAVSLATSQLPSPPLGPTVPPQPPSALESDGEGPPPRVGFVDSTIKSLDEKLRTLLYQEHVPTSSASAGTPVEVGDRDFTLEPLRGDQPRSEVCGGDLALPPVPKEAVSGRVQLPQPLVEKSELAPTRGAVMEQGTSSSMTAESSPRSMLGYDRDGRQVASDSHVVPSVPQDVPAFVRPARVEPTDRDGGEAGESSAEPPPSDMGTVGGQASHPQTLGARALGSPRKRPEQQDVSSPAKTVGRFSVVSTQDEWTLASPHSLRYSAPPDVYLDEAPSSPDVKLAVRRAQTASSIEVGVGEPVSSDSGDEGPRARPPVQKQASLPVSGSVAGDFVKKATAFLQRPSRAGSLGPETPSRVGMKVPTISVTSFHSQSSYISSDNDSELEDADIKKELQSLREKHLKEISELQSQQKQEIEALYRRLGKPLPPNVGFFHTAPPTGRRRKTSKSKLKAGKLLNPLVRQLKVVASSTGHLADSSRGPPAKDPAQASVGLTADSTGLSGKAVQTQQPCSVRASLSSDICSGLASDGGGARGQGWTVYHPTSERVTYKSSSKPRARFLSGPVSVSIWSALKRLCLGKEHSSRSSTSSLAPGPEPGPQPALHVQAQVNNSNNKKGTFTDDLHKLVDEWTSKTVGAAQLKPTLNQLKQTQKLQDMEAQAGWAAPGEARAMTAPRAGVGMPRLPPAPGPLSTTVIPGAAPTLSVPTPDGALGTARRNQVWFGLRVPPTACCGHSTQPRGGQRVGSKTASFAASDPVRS
Chain of Tyrosine-protein kinase Yes (Homo sapiens) (P07947 2-543 limits assumed): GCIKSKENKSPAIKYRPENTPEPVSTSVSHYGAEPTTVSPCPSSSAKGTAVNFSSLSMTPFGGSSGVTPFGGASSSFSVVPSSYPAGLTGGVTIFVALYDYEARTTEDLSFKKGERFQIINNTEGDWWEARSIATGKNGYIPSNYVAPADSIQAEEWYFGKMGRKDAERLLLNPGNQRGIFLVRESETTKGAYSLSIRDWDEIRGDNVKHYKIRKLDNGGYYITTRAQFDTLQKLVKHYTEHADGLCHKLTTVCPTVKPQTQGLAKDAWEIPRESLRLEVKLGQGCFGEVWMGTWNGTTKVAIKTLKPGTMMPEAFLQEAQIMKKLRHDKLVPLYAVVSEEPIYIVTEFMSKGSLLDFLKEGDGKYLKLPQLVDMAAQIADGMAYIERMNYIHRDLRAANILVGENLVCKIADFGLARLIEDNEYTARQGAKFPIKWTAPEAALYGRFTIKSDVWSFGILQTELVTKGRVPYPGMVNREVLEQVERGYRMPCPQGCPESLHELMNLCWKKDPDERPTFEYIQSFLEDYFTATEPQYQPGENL
Chain of Serine/threonine-protein kinase VRK2 (Homo sapiens) (Q86Y07 whole entry): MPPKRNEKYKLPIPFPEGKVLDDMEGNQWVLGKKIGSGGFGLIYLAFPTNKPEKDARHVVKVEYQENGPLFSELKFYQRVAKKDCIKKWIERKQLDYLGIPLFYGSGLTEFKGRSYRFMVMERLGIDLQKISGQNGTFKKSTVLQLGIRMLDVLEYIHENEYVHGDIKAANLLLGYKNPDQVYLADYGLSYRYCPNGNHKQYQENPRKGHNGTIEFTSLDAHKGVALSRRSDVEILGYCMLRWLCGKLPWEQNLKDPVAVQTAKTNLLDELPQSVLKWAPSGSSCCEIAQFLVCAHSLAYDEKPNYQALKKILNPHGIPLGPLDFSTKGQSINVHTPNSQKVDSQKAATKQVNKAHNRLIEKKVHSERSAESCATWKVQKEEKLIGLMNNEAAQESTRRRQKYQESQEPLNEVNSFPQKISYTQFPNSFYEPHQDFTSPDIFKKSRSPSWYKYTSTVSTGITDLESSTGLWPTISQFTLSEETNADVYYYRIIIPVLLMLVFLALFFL

In the case of `CC(C)n1cnc2c(NCc3ccccc3)nc(NCCCO)nc21`, the residual activity was 98% in test [1]; 75% in [2]; 74% in test [3]; 106% in [4]; 101% in test [5]; 95% in test [6]. For the same compound, the residual activity in [7] was 90%; in test [8], 95% (inactive); in [9] it was 69%; in test [10], 98% (inactive); in test [11] it was 89%; in test [12], 105% (inactive). Also, the residual activity was 92% in [13]; 108% in test [14]; 88% in test [15]; 114% in [16]; 87% in test [17]; 97% in test [18]. Moreover, the residual activity in test [19] turned out to be 85%; in test [20] it was 78%.
Take `O=C(Nc1cccc(Nc2cc(Nc3cccc(C(F)(F)F)c3)ncn2)c1)C1CC1`: the residual activity amounted to 37% in test [1]; 109% in test [2]; 69% in test [3]; 103% in test [4]; 103% in test [5]; 110% in [6]. The residual activity in [7] is 94%; in [8], 107% (inactive); in [9] it was 77%; in test [10], 103% (inactive); in test [11], 81%; in test [12] it was 95% (inactive). The residual activity in test [13] is 85%; in [14], 76%; in test [15], 60%; in test [16] it was 97%; in test [17] it was 89%; in test [18], 112%. The values for the residual activity in test [19] and in [20] were 91% and 87%, respectively.
As to `CCOc1cc2ncnc(Nc3cccc(Br)c3)c2cc1OCC`, the residual activity amounted to 88% in test [1]; 75% in [2]; 24% in test [3]; 94% in test [4]; 78% in test [5]; 96% in test [6]. For the same compound, the residual activity in test [7] is 71%; in test [8], 99% (inactive); in test [9], 74%; in test [10], 102% (inactive); in test [11], 79%; in test [12], 99% (inactive). Besides, the residual activity in test [13] is 86%; in test [14], 17%; in test [15], 2%; in test [16], 122%; in test [17], 91%; in test [18] it was 96%. In addition, the figures for the residual activity in [19] and in test [20] were 84% and 71%, respectively.
In the case of `O=C1NC(=O)/C(=C/c2ccc3c(c2)OC(F)(F)O3)S1`, the residual activity in test [1] was 24%; in test [2] it was 109%; in test [3] it was 104%; in test [4], 106%; in test [5] it was 97%; in test [6], 105%. Further, the residual activity is 89% in test [7]; 112% (inactive) in [8]; 97% in [9]; 114% (inactive) in test [10]; 85% in test [11]; 104% (inactive) in test [12]. The residual activity in test [13] was 98%; in test [14], 117%; in test [15], 116%; in [16], 116%; in test [17], 102%; in [18], 98%. Further, the residual activity in [19] worked out at 92%; in test [20], 101%.
Take `C[C@@H](N)[C@H]1CC[C@H](C(=O)Nc2ccncc2)CC1`: the residual activity came out at 99% in test [1]; 100% in test [2]; 94% in test [3]; 85% in test [4]; 39% in test [5]; 95% in test [6]. Also, the residual activity was 68% in [7]; 96% (inactive) in [8]; 95% (inactive) in test [10]; 90% in test [11]; 106% (inactive) in test [12]; 102% in [13]. Moreover, the residual activity came to 108% in test [14]; 94% in [15]; 92% in [16]; 101% in test [17]; 99% in test [18]; 100% in test [19]. For the same compound, in test [20], the residual activity turned out to be 108%.
Consider `Ic1cccc(CSc2nnc(-c3ccncc3)o2)c1`, for which the residual activity is 28% in [1]; 75% in test [2]; 81% in test [3]; 98% in [4]; 86% in test [6]; 92% in [7]. Besides, the residual activity in test [8] is 92% (inactive); in test [9], 79%; in [10] it was 87% (inactive); in test [11], 83%; in [12], 89% (inactive); in test [13] it was 89%. Besides, the residual activity was determined as 96% in test [14]; 84% in [15]; 101% in test [16]; 107% in [17]; 105% in [18]; 77% in [19]. Also, the residual activity in test [20] is 64%.
Regarding `O=C1NC(=O)/C(=C\c2ccc3nccnc3c2)S1`, the residual activity in test [1] came to 94%; in test [2], 100%; in test [3], 93%; in [4] it was 104%; in test [5], 82%; in test [6], 99%. Further, the residual activity in test [7] is 63%; in test [8] it was 93% (inactive); in [9] it was 92%; in test [10], 82% (inactive); in test [11] it was 65%; in test [12], 83% (inactive). Moreover, the residual activity in test [13] turned out to be 79%; in [14], 119%; in test [15], 102%; in test [16] it was 109%; in test [17] it was 71%; in [18], 21%. Also, the residual activity in [19] is 73%; in test [20], 44%.
